# Reference: PubChem BioAssay (NCI)
# The panel holds about 83,000 compounds, 20% with a hit somewhere; the sample as a whole holds those more often.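 Cell lines were cultured in 96-well plates, exposed to a single compound concentration, and assessed for percent growth 48 hours later.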 Activity calls are given as the source filed them. Rule for the calls: active = growth percent below 10; inactive = the rest.
# Test system: NCI-H226 lung
# Test: NCI-60 one-dose screen, 48 h (100 = growth as untreated, 0 = no growth, -100 = all killed)
# Conditions: 10 µM unless noted
row,Compound,growth
1,CCCC[C@H](NC(=O)[C@H]1CCCN1C)C(=O)N(C)[C@H](C[C@@H](OC(C)=O)c1nc(C(=O)N[C@@H](Cc2ccccc2)C[C@H](C)C(=O)OCC)cs1)C(C)C,37.2% (inactive)
2,COc1ccc2c(c1)c(-c1nc(-c3c[nH]c4ncccc34)cs1)cn2CCCCN1CCCCC1,39.6% (inactive)
3,COC(=O)[C@H](Cc1ccccc1)NC(=O)c1csc([C@@H](C[C@H](C(C)C)N(C)C(=O)[C@@H](NC(=O)[C@H]2CCCN2C)C2CC2)OC(C)=O)n1,58% (inactive)
4,C[C@]12CC[C@H]3[C@@H](CC[C@]4(O)C[C@@H](O[C@@H]5O[C@H](CO)[C@@H](O[C@@H]6OC[C@@H](O)[C@H](O)[C@H]6O)[C@H](O)[C@H]5O)CC[C@]34C=O)[C@@]1(O)CC[C@@H]2C1=CC(=O)OC1,-2.96% (active)
5,c1cc2c(c3c1CCNC3)OCO2,103% (inactive)
6,Fc1ccc2c(c1)c(-c1nc(-c3c[nH]c4ncccc34)cs1)cn2CCCCN1CCCCC1,-7.3% (active)
7,O=C(Nc1ccncc1F)c1cn(CC2CC2)c2ccccc12,83.7% (inactive)
8,COP(=S)(N1CC1)N1CC1,98.6% (inactive)
9,C/C=C(\C)C(=O)O[C@@H]1C(O)[C@H]2OC(COC(=O)CCC(=O)CCCCCC[C@H](CCCCC)O[C@@H]3OC(C)[C@H](OC(C)=O)C(O)[C@H]3O2)[C@H]1OC(=O)/C=C/c1ccccc1 (some centres not stated),1.09% (active)
10,CCc1ccccc1[C@@H]1C[C@]2(C)CCO[C@@H]2OO1,102% (inactive)
11,CC(=O)O[C@H](C[C@H](C(C)C)N(C)C(=O)[C@@H](NC(=O)[C@H]1CCCCN1C)C(C)(C)C)c1nc(C(=O)N[C@@H](Cc2ccccc2)C[C@H](C)C(=O)O)cs1,61.4% (inactive)
12,COc1ccc(C(=O)c2cc(OC)c(OC)c(OC)c2)cc1OC(C)=O,102% (inactive)
13,COc1ccc(N(CC(=O)NCCC[Te]c2ccccc2)C(=O)CNC(=O)OC(C)(C)C)cc1,1.45% (active)
14,COC(=O)[C@@H](C)C[C@H](Cc1ccccc1)NC(=O)c1csc([C@@H](C[C@H](C(C)C)N(C)C(=O)[C@@H](NC(=O)[C@H]2CCCCN2C)C(C)C)OC(C)=O)n1,32.4% (inactive)
15,CC[C@H](C)[C@@H]1OC(=O)C(C)(C)[C@H](O)[C@H](Cc2ccccc2)OC(=O)[C@H](C(C)C)OC(=O)[C@@H](NC(=O)c2cccc(NC=O)c2O)[C@@H](C)OC1=O,51.2% (inactive)
16,NC(=O)CNc1ccc([As]=[As]c2ccc(NCC(N)=O)cc2)cc1 (configuration not stated),49.4% (inactive)
17,Fc1ccc2c(c1)c(-c1nc(-c3c[nH]c4ncccc34)cs1)cn2CCN1CCOCC1,49.2% (inactive)
18,O=C([O][Hg][CH2]C1COCC([CH2][Hg][O]C(=O)c2ccccc2)O1)c1ccccc1 (configuration not stated),106% (inactive)
19,O=[N+]([O-])CC(c1ccccc1Cl)c1c(-c2ccccc2)[nH]c2ccccc12 (configuration not stated),30.9% (inactive)

row,Compound,growth
1,CCn1c2ccccc2c2cc(C(=O)c3cccc4c3CCCN4)ccc21,92.2% (inactive)
2,COc1ccc(/C(C)=C(\c2ccc(OCCN3CCOCC3)cc2)c2ccc(OC(=O)Cc3ccccc3)cc2)cc1,110% (inactive)
3,Cc1cc(N(CCCl)CCCl)ccc1C=Nc1ccc(-c2csc(Cc3ccccc3)n2)cc1,54.6% (inactive)
4,Cc1ccc2c(C(C[N+](=O)[O-])c3cccs3)c(-c3ccccc3)[nH]c2c1 (configuration not stated),46.4% (inactive)
5,O=C(CC1(O)C(=O)N(Cc2ccccc2)c2ccc(Cl)cc21)c1ccc(C(=O)NCC2CCC3(CC2)OOC2(CCCCC2)OO3)cc1 (configuration not stated),-41.3% (active)
6,CCOC(=O)CCC(NC(=O)C(Cc1ccc(N(CCCl)CCCl)cc1)NC=O)C(=O)OCC (configuration not stated),57.5% (inactive)
7,COC(=O)[C@@H](C)C[C@H](Cc1ccccc1)NC(=O)c1csc([C@@H](C[C@H](C(C)C)N(C)C(=O)[C@@H](NC(=O)C23CC(NC(C)=O)(C2)C3)C2CC2)OC(C)=O)n1,107% (inactive)
8,COC(=O)[C@]12CCC(C)(C)C[C@H]1[C@H]1C(=O)C[C@@H]3[C@@]4(C)C[C@@]5(CC(C)(C)[C@@H]4CC[C@@]3(C)[C@]1(C)CC2)OO[C@@](C)(C(F)(F)F)O5,86.5% (inactive)
9,CNC(=O)Oc1ccc(N(C)C)cc1C(C)C,92.6% (inactive)
10,COc1ccc(/C=C\c2cc(OC)c(OC)c(OC)c2)cc1OCC(=O)Nc1nc2ccc(C(F)(F)F)cc2s1,45.8% (inactive)
11,O=C(CC1(O)C(=O)N(Cc2ccccc2)c2ccc(F)cc21)c1ccc(C(=O)NCC2CCC3(CC2)OOC2(CCCCC2)OO3)cc1 (configuration not stated),-43.2% (active)
12,c1cnc2[nH]cc(-c3csc(-c4cn(CCCCN5CCCCC5)c5ccccc45)n3)c2c1,95.3% (inactive)
13,COc1ccc(NC([Se])=NC23CC4CC(CC(C4)C2)C3)cc1,-32.7% (active)
14,Clc1cccc(Cl)c1Cl,101% (inactive)
15,C[C@]12CCc3sc(-c4ccccc4O)nc3C1=CC[C@@H]1[C@@H]2CC[C@]2(C)C(=O)CC[C@@H]12,108% (inactive)
16,O=C(CC1(O)C(=O)Nc2ccccc21)c1ccc(C(=O)NCC2CCC3(CC2)OOC2(CCCCC2)OO3)cc1 (configuration not stated),63.6% (inactive)
17,CCCOC(=O)N[C@H]1CCc2c(Br)c(OC)c(OC)c(OC)c2-c2ccc(SC)c(=O)cc21,15.4% (inactive)
18,Cc1cc(C)c(CBr)c(C)c1,92.8% (inactive)
